Screening data from PubChem BioAssay.
Most compounds without a hit are left out; they make up all but 3.8% or so of the library.
FH mod: Identification of activators of human fumarate hydratase by quantitative high-throughput screening; 54,000 tested, 0.22% active; AID 1347055, 2019; Fumarate hydratase, mitochondrial (Homo sapiens), P07954; FH coupled MDH/diaphorase resazurin fluorescence, 15 min; Potency, µM (titrated, usually from 79.9 µM), inactives show top-dose activity change, negative = inhibition, hits mostly inhibitors; further: potency means the concentration at half of the fitted maximal effect; on the % scale 0 is the no-effect control and ±100 the full control effect; the screen sought activators but most active calls are inhibition curves; nearly all actives have a fitted effect of over 45% in size
GPR32 ag: activates human resolvin D1 receptor GPR32. AID 1346428. activation, % at 76.9 µM. 48,000 tested, 2.5% active. CHO-K1 GPR32 beta-arrestin PathHunter luminescence, 90 min; zero percent set by DMSO-only wells;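 active means activation of at least 60% and not above a set upper limit, about 1 call in 100 departs from these limits; inconclusive means activation of 40% to 60%, or above that upper limit; inactive means activation under 40%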; further: 0% is about no effect
Target sequence (O75388 whole entry, looked up): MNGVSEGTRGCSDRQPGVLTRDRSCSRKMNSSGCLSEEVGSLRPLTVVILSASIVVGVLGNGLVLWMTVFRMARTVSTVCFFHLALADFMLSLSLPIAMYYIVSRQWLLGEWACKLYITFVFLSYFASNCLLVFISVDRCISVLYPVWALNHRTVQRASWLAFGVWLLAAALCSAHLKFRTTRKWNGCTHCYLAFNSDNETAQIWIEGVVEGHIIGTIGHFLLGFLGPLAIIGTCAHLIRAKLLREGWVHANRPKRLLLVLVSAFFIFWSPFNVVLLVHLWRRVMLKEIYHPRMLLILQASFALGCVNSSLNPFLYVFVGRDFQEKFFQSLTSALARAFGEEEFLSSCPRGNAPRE
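Agonism was scored by beta-Gal fragment complementation (chemiluminescent read, 1 h detection at ambient temperature) reporting beta-arrestin binding to GPR32 in engineered CHO-K1 cells. Compound treatment lasted 90 min at 37 C, normalized to a DMSO basal control.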
SKOV3 invasion: inhibitors of ovarian cancer cell adhesion and invasion in omental model | SKOV3ip1-GFP adhesion/invasion on 3D omental model, fluorescence | Potency, µM (titrated, usually from 45.8 µM), for the others: at the highest dose activity change, negative = inhibition, hits mostly inhibitors | 46,000 tested, 0.1% active | AID 1963576;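 further: potency means the concentration at half of the fitted maximal effect; plate controls were DMSO wells for no effect and tomatine positive control wells for full effect; nearly all actives have a fitted effect of over 65% in size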
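qHTS, 4-pt dose (0.36-46 umol/L); SKOV3ip1-GFP, 1,200 cells/well, no FBS; primary omental fibroblast/mesothelial co-culture 48 h pre-grown; 2 h RT + 16 h 37 C; PBS wash, 4% PFA; GFP count 488/509 nm.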
NTMT1 inhibitor: inhibitors of human N-terminal methyltransferase NTMT1 | 59,000 tested, 2.5% active | Q9BV86 | AID 1645870 | NTMT1 MTase-Glo SAH luminescence, purified enzyme | Potency, µM (doses to about 114 µM), inactives show at the top dose activity change, negative = inhibition, usual class: inhibitors;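 further: potency means the concentration at half of the fitted maximal effect; plate controls were DMSO vehicle for no effect and no enzyme for full effect; nearly all actives have a fitted effect of over 65% in size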
* hit, by the source's call; i = inactive; ? = inconclusive; nt = no result given; ! = not active in a repeat; [ ] = remark or other dose. Unless noted, the call rests on the fitted dose curve; in most records, active means well fitted curve in the direction sought with a large enough effect; inconclusive means small, poorly fitted or top-dose-only effect, or another doubt; inactive means no such curve, though single readings can be large; an effect the other way counts as inactive or inconclusive.

SMILES	FH mod	GPR32 ag	SKOV3 invasion	NTMT1 inhibitor
O=C(Nc1ccc(OC(F)(F)F)cc1)c1cccn(Cc2ccccc2Cl)c1=O	-13%	-1	-1%	-4%
COc1ccc(NC(=O)CCc2nc(C3=CCN(Cc4cccc(Cl)c4)CC3)no2)c(OC)c1	-26%	27	-5%	-2%
Cc1c(Cl)cccc1S(=O)(=O)Nc1nc(CC(=O)N2CCN(C)CC2)cs1	1%	nt	nt	-2%[57.5 µM]
CCN(CC)C(C)C(=O)c1ccccc1 (configuration not stated)	-2%[53.3 µM]	-7	nt	23%[57.5 µM]
C[C@]12CC[C@H]3[C@@H](CCC4=CC(=O)CC[C@@H]43)[C@@H]1CC[C@@H]2OC(=O)CCc1ccco1	-4%[53.3 µM]	119*	nt	25µM*
Nc1ccn(C[C@@H](CO)OCP(=O)(O)O)c(=O)n1	-4%[20.6 µM]	nt	6%[23.2 µM]	-11%[29.8 µM]
Cc1cccc(CN2CC=C(c3noc(CCC(=O)Nc4ccc(C)c(F)c4)n3)CC2)c1	?	94*	?	14%
C[N+](C)(C)CCOC(=O)C(O)(c1ccccc1)c1ccccc1	3%[53.3 µM]	0	nt	16µM*
Cc1[nH]nc2ccc(-c3cncc(OC[C@@H](N)Cc4c[nH]c5ccccc45)c3)cc12	2%	nt	-5%	40µM*!
C=CCC1=C(C)C(OC(=O)C2C(C=C(C)C)C2(C)C)CC1=O (configuration not stated)	-5%	74*	nt	?
Cc1ccc2nc(NC(=O)c3cccn(Cc4ccccc4F)c3=O)sc2c1	1%	45	i	-3%
CN(C)[C@@H]1C(=O)C(C(N)=O)=C(O)[C@@]2(O)C(=O)C3=C(O)c4c(O)cccc4[C@@](C)(O)[C@H]3[C@H](O)[C@@H]12	-1%[53.3 µM]	nt	-4%	79µM*
